According to PMC4336329 (PLoS ONE, 2015):
Out of some 310,000 compounds screened, about 14,000 (4.5%) showed an effect of 50% or more. The effect is printed as a negative number. The sample as a whole holds a higher share of strong results than the screen did.

target: human ether-à-go-go-related gene (hERG) potassium channel (human, UniProt Q12809); experiment: primary screen, population patch clamp on CHO cells stably expressing hERG; higher = less effect of the substance
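Note: peak tail current of the secondary pulse compared with the same well before compound.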

human ether-à-go-go-related gene (hERG) potassium channel, sequence (Q12809 whole entry, looked up): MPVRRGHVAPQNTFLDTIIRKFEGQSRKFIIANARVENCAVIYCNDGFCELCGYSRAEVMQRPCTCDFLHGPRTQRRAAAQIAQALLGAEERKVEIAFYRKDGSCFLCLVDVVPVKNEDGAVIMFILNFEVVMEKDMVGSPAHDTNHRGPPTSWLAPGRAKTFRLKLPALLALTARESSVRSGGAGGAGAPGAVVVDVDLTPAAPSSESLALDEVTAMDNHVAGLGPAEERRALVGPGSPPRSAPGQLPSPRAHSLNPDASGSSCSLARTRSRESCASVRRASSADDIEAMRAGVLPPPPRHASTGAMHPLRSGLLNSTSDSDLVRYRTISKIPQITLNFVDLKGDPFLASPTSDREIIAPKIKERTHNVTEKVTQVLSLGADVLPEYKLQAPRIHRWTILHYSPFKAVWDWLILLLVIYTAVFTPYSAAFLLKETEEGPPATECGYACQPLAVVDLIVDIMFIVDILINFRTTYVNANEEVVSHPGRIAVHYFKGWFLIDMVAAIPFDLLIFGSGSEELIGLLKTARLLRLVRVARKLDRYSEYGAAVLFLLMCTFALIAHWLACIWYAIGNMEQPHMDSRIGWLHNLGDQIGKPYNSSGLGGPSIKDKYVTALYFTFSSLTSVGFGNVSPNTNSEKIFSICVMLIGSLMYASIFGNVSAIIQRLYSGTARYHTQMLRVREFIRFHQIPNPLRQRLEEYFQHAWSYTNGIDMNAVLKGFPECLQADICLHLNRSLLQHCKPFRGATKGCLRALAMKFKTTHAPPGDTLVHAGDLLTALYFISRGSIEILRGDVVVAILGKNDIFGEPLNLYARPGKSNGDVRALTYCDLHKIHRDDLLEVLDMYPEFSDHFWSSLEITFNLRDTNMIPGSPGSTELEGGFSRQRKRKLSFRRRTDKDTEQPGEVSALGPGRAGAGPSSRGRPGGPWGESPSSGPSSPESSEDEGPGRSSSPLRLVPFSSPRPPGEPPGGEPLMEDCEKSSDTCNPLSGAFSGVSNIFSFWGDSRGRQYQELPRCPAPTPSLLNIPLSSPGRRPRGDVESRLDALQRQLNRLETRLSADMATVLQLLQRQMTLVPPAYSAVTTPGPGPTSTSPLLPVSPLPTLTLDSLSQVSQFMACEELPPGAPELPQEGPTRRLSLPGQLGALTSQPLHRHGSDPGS

Row | SMILES | hERG current change (%, negative = inhibition) at 10uM [%]
1 | Cc1cc(/C=C2\SC(=S)NC2=O)c(C)n1-c1ccccc1 | 14.6
2 | O=S(=O)(Cc1ccccc1)Nc1ccc(F)cc1 | 7.05
3 | CC(C)NC(=O)c1ccccc1NC(=O)C1CC(=O)N(C(C)C)C1 (stereo not shown) | 42.9
4 | COc1ccc(CCNCc2ccc(OCc3ccccc3)cc2)cc1 | -41.6
5 | Cc1onc(-c2ccccc2)c1C(=O)N1CCN(c2ccc([N+](=O)[O-])cc2)CC1 | -36.4
6 | COc1cc(C(=O)NCC(c2ccco2)N2CCCC2)ccc1OCc1ccccc1 (stereo not shown) | -40.5
7 | COc1ccc(Cc2ccc(OC)c(N)c2)cc1N | -52.6
8 | Cc1ccccc1OCC(=O)NNC(=O)C1CCN(c2ncnc3sc(C)c(C)c23)CC1 | -19.3
9 | O=c1c2ccccc2nc(/C=C/c2ccco2)n1-c1ccccc1O | -13.3
10 | COc1ccc2c(c1)cc1n2CCN=C1NCCO.Cl | -10.2
11 | Cc1cc(Cl)c(S(=O)(=O)NCc2ccncc2)cc1OCC(N)=O | 1.62
12 | Cc1ccc(Cn2c(CN(C)Cc3ccccc3)nc3c2c(=O)n(C)c(=O)n3C)cc1 | -21.5
13 | O=C(Cc1c(Cl)cccc1Cl)OCC(=O)N1CCN(C(=O)c2ccco2)CC1 | -14.9
14 | CCC1Oc2ccc(C)cc2N(CC(=O)N2CCCC2)C1=O (stereo not shown) | 23.2
15 | C=CCNC(=S)/N=C/c1c(O)[nH]c(=O)[nH]c1=O | -52.8
16 | CCC(C)(C)NC(=O)C(c1ccc(F)cc1)N(Cc1cccc(OC)c1)C(=O)c1cnccn1 (stereo not shown) | 9.72
17 | O=C(O)Cc1ccc(NC(=O)c2cnccn2)cc1 | 26.1
18 | Cc1ccc2c(CN3CCN(S(=O)(=O)c4ccccc4C(F)(F)F)CC3)cc(=O)oc2c1 | -57.3
19 | COc1ccc(CC(=O)N2CCN=C2SCc2cccc([N+](=O)[O-])c2)cc1 | -5.33
20 | O=C(N/N=C/c1cn(-c2ccccc2)nc1-c1cccnc1)c1ccccc1 | -60.7
21 | CCOC(=O)CC(NC(=O)c1cc2cc(Br)ccc2oc1=O)c1cccc([N+](=O)[O-])c1 (stereo not shown) | -27.5
22 | O=C(c1ccco1)N1CCN(CC(O)COc2ccc3oc4ccccc4c3c2)CC1 (stereo not shown) | -66.4

Row | SMILES | hERG current change (%, negative = inhibition) at 10uM [%]
23 | CN1CCc2nc(SCC(=O)Nc3cccc(F)c3)c(C#N)c(-c3cccs3)c2C1 | -62.3
24 | Cc1ccccc1C(=O)N1CCN(c2ccc(NC(=O)c3cccnc3)cc2)CC1 | -23
25 | COc1ccccc1CNC1CCN(Cc2ccccc2)CC1 | -3.89
26 | CC(C)CCNC(=O)C(c1ccncc1)N(Cc1cccs1)C(=O)Cn1nnc(-c2ccc(F)cc2)n1 (stereo not shown) | -8.51
27 | Cl.O=C1CSC(c2cccc([N+](=O)[O-])c2)N1CCN1CCCCC1 (stereo not shown) | -21.4
28 | CCC(C)NC(=O)[C@H]1N2C(=O)c3ccccc3C2SC1(C)C (stereo partly shown) | 12.8
29 | O=C(C1CCCC1)N1CCC(CC2CC(c3cccc(Br)c3)=NO2)(C(=O)NCC2CCCCC2)CC1 (stereo not shown) | -49.9
30 | COC(=O)c1cc(Cl)c(NC(=O)/C=C/c2ccc(Cl)cc2)cc1OC | -15.7
31 | Cl.Cn1cccc1CNCCc1ccccc1 | -1.74
32 | Cc1cc(C)c(OCCCCCNCCO)c(C)c1 | -5.77
33 | Cn1nc(C(=O)Nc2ccc(Cl)c(S(=O)(=O)N3CCOCC3)c2)c2ccccc2c1=O | -9.05
34 | CCCCC(NC(C)=O)c1nc2ccccc2[nH]1 (stereo not shown) | 23.1
35 | CC(=O)c1c(CC(=O)O)[nH]n(-c2nc3ccccc3s2)c1=O | 3.17
36 | COc1cc(C(C)=O)ccc1OCC(O)CN1CCN(c2ccccc2)CC1 (stereo not shown) | -31.5
37 | CC1CC(C)CN(CCCNC(=O)c2csc3c2CCCCC3)C1 (stereo not shown) | -61.2
38 | OCC(O)C1OC(Nc2ccc(Br)cc2)C(O)C1O (stereo not shown) | 16.7
39 | COC(=O)CSc1nnc(-c2ccco2)n1-c1ccc(C)cc1 | -24.2
40 | OCCC1CN(Cc2cccn2-c2ncccn2)CCN1Cc1ccc(F)cc1 (stereo not shown) | -73.7
41 | Cc1ccc(C2=NN(CC(=O)NCCN(CC(C)C)CC(C)C)C(=O)CC2)cc1 | -50.2
42 | Cc1ccc(C)c(S(=O)(=O)N2CCN(CC(=O)NC(=O)NCc3ccccc3)CC2)c1 | -9.97
43 | COc1ccc(C(=O)CNc2ccccc2Br)cc1 | 18.8
